# In PubChem BioAssay AID463117 (University of Pittsburgh Molecular Library Screening Center, 2010):
# The other results are listed elsewhere or left out. Unmarked numbers belong to inactive results. Calls of active or inactive are those of the source.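 Rule for the calls: active = mean protection from necroptosis of at least 50% over duplicate tests; inactive = mean protection below 50%.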
# Assay: inhibitors of zVAD-triggered necroptosis in L929, confirmation, L929 cells, duplicate runs (AID 463117);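 note: 0% = cells with zVAD alone and 100% = vehicle cells without zVAD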
# Conditions: L929 zVAD-induced necroptosis rescue, ATP luminescence, 24 h; at 10 µM; active compounds read high
row,Compound,activation (protection from necroptosis)
1,Oc1ccc(/C=N/Nc2ccc(C(F)(F)F)cn2)cc1O,83.8% (active)
2,CC(=O)Nc1cccc(-c2cnc3ccccc3n2)c1,1.04%
3,O=C(COc1cccc(-n2cnnn2)c1)NCCC1=CCCCC1,36.6%
4,COc1ccc(-n2cnc3cc(C(=O)NC4CCCC4)ccc32)cc1,62% (active)
5,CC(=O)Nc1ccc(NC(=S)NC(=O)/C=C/c2ccccc2)cc1,-0.0785%
6,Cc1ccc(NC(=O)NC2CCCCC2)cc1S(=O)(=O)N1CCOCC1,2.38%
7,COc1cc(/C=N/Nc2nc3ccccc3s2)ccc1O,75.3% (active)
8,Cc1ccc(Nc2ccccc2N)cc1,5.52%
9,COc1ccc(-n2cnc3cc(NCc4ccco4)ccc32)cc1,52.9% (active)
10,CCOC(=O)N1CCN(C(=O)CNC(=O)Cc2ccc(Cl)cc2)CC1,34.3%
11,C[C@@H]1C[C@@H]2O[C@H]2/C=C\C=C\C(=O)Cc2c(Cl)c(O)cc(O)c2C(=O)O1,76.5% (active)
12,OCCCNc1nccc(-c2cc(Nc3cccc(Cl)c3)ncn2)n1,102% (active)
13,CC1CCCCC1NC(=O)/C(C#N)=C/C=C/c1ccccc1[N+](=O)[O-] (configuration not stated),4.07%
14,CCN(CC)S(=O)(=O)c1ccc(NC(=O)c2cccnc2Cl)c(NC(=O)c2cccnc2Cl)c1,2.93%
15,COc1ccc2nc(NC(=O)NC3CCCCC3)sc2c1,37.5%
16,CC(=O)c1cc(C#N)c(SCC(=O)Nc2nccs2)nc1C,0.793%
17,COc1cc(N=Cc2c(O)[nH]c3ccccc23)cc(OC)c1OC,72.9% (active)
